# Source: PubChem BioAssay (National Center for Advancing Translational Sciences (NCATS))
# Shown are actives, neighbours in structure and some others; about 2% of the full set was active somewhere.
# Abeta yeast res: compounds reversing amyloid beta toxicity in yeast | yeast expressing A-beta42, growth rescue, OD600, 48 h; response scale: 0% DMSO, 100% iron-clioquinol control | 410,000 compounds, 0.063% hits | Potency, µM (top dose mostly 46.1 µM), hits mostly activators; further: nearly all actives have a fitted effect of over 55% in size
#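 Yeast A-beta toxicity model in growth medium with pinned compounds, 48 h at 30 C; growth read as absorbance at 600 nm. Normalized to FeCl3/clioquinol equimolar mix (positive) and DMSO (negative).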
# TDP-43 yeast inh: TDP-43 toxicity inhibition in yeast. TDP-43 expressing yeast growth rescue, BacTiter-Glo, 24 h. Potency, µM (highest dose often 46.1 µM), for inactives: at the highest dose growth rescue (activation), most hits filed as activators. 410,000 compounds, 1.8% hits. AID 652104; further: % of control where 0% means no effect; nearly all actives have a fitted effect of over 50% in size
#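 Galactose-induced TDP-43 yeast, OD600=0.02, compound pinned; 24 hr, 30 deg C; BacTiter-Glo luminescence for growth. Inhibitors of TDP-43 toxicity read as activators.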
# ASM inhibitor: human S-ASM enzyme inhibition. P17405. placental ASM, HMU-PC fluorogenic substrate, 60 min. Potency, µM (highest dose often 57.5 µM), without a hit: at the top dose activity change, negative = inhibition, most hits filed as inhibitors. 340,000 compounds, 0.006% hits
#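 Fluorogenic HMU-PC substrate (9 uM final) is turned over by placental ASM in 60 min at 37 C after a 10 min compound preincubation. Reaction ended by alkaline stop (pH 10), with fluorescence read at 386/447 nm.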
# aSyn rescue: rescues yeast growth from alpha-synuclein toxicity; AID 652106; Yeast expressing alpha-synuclein, growth rescue, BacTiter-Glo, 24 h; 370,000 compounds, 0.14% hits; Potency, µM (top dose mostly 46.1 µM), without a hit: at the highest dose growth rescue (activation), actives largely listed as activators; further: % of control where 0% means no effect; nearly all actives have a fitted effect of over 65% in size
#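 Rescue of yeast growth: cells expressing toxic alpha-synuclein, induced in galactose at OD600 0.02, incubated with compound 24 h at 30 C. ATP luminescence quantified growth; inhibitors of toxicity appear as activators.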
# Rango release inh: inhibitors of RanGTP-induced Rango-importin beta complex dissociation; 340,000 compounds, 0.071% hits; Biochemical FRET Rango-importin beta, RanGTP-induced dissociation; Potency, µM (top dose mostly 46.1 µM), for the others: top-dose activity change, negative = inhibition; AID 540253; calls by dose curve; further: % of control where 0% means no effect; nearly all actives have a fitted effect of over 45% in size
#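 Recombinant Rango FRET biosensor (EYFP–snurportin 1 IBB–cerulean CFP10) at 0.1 uM premixed with 0.25 uM importin beta in PBS, 1 mM DTT, 0.02% Tween-20, 0.1% BSA. Compound added 5 min; RanGTP-RCC1 (0.6 uM Ran, 2 mM GTP, 0.2 uM RCC1) then triggers release, read at 45 min.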
# Rango complex inh: inhibitors of Rango-importin beta complex formation | Q14974 | Rango CFP/YFP FRET sensor + importin beta, 45 min | Potency, µM (series often up to 92.2 µM), for the others: at the highest dose inhibition of complex formation | 340,000 compounds, 0.031% hits; calls by dose curve;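 further: 0% = DMSO wells and 100% = buffer wells lacking importin beta; nearly all actives have a fitted effect of over 15% in size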
#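 FRET biosensor (snurportin 1 IBB flanked by EYFP and cerulean), 50 nM, with compound 5 min, then 0.125 microM importin beta in PBS, 1 mM DTT, 0.02% Tween-20, 0.1% BSA. CFP/YFP ratio read after 45 min at room temperature; pre-read flags interference.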
# * = called active by the depositor; i = inactive; ? = inconclusive; nt = not tested or not shown; [ ] = remark or other dose. Unless noted, the call rests on the fitted dose curve; in most records, active means well fitted curve in the direction sought with a large enough effect; inconclusive means small, poorly fitted or top-dose-only effect, or another doubt; inactive means no such curve, though single readings can be large; an effect the other way counts as inactive or inconclusive. Potency means the concentration at half of the fitted maximal effect.
SMILES,Abeta yeast res,TDP-43 yeast inh,ASM inhibitor,aSyn rescue,Rango release inh,Rango complex inh
Cc1ccc(CNC(=O)Cc2coc3cc(C)cc(C)c23)cc1,i,6.8%,nt,nt,nt,nt
Cc1cccc(OCCn2c(NC(=O)c3ccco3)nc3ccccc32)c1,i,15.8µM*,-25.0%,5.1%,-1.7%,?
O=C(c1c[nH]c(C(=O)C(Cl)(Cl)Cl)c1)c1ccccc1F,i,10µM*,1.5%,-2.8%,-7.5%,0.6%
Cc1ccc2nc(/C(C#N)=C/c3ccc(-c4cccc(Cl)c4)o3)[nH]c2c1,i,2µM*,nt,nt,nt,nt
Clc1ncc(C#Cc2ccccc2)c2ncncc12,nt,nt,nt,-72.9%,nt,nt
C(=C\c1nc(-c2cccnc2)no1)/c1ccccc1,i,2.24µM*,9.2%,-6.6%,-8.6%,2.4%
CC(=O)Nc1ccc(NC(=O)C2(c3cccs3)CCOCC2)cc1,i,2.5%,nt,nt,nt,nt
Cn1nnc2c(N3CCN(c4ccccc4Cl)CC3)ncnc21,i,?,nt,nt,nt,nt
Cc1cccc(N2CCN(C(=O)c3oc(=O)c4ccccc4c3-c3ccccc3)CC2C)c1 (stereo not given),i,12.6µM*,nt,nt,nt,nt
CSc1nnc(Nc2ccccc2C)s1,i,11.2µM*,-2.0%,3.2%,-4.5%,3.3%
CCC(=NCc1ccc(Cl)c(Cl)c1)c1nc(-c2ccco2)oc1O,i,14.1µM*,?,9.2%,0.4%,4.0%
O=C(Nc1nc(-c2cccs2)c(-c2ccccc2)s1)c1ccco1,i,12.6µM*,-10.0%,-23.6%,-4.2%,-3.5%
COc1ccc(-c2csc(NC(=O)CSCC(=O)Nc3cc(C)on3)n2)cc1,i,34.5%,-1.4%,5.5%,6.2%,-0.5%
CCCC1=Nc2cc(C(=O)NC3CCCC3)ccc2Sc2ccc(C)cc21,i,28.9%,nt,nt,nt,nt
O=c1oc(CCO)cc2ccc(C#Cc3ccsc3)cc12,i,17.8µM*,59.3%,-2.4%,7.1%,-1.0%
C1=Cc2ccccc2/C1=C(\Cc1ccncc1)Oc1ccncc1,nt,nt,nt,-8.6%,nt,nt
Cc1sc2ncnc(N(C)Cc3cccs3)c2c1C,i,12.6µM*,-0.7%,11.9%,3.0%,0.5%
O=C(Nc1ccccc1N1CCN(C(=O)c2ccc(Cl)cc2)CC1)c1ccc2c(c1)OCO2,i,6.31µM*,-4.8%,nt,10.9%,1.4%
Cc1cccc(NC(=S)NC(=O)CCc2ccccc2)c1C,?,-0.9%,-9.9%,-14.4%,-5.9%,4.9%
O=C(Nc1cc(Cl)ccc1-n1cncn1)c1cc(F)c(F)c(F)c1F,i,22.4µM*,0.1%,0.6%,-9.6%,-3.0%
O=C(Nc1c(O)c2ccccc2oc1=O)c1ccccc1Cl,i,2.51µM*,nt,nt,nt,nt
Cc1ccc(C2C=C(c3ccc4c(c3)OCO4)Nc3ncnn32)cc1 (stereo not given),i,12.6µM*,73.5%,9.7%,?,?
Cc1ccccc1CNC(=O)C1CCN(S(=O)(=O)Cc2ccccc2)CC1,i,13.5%,nt,nt,nt,nt
Cc1cccc(NC(=O)c2sc3nc4n(c(=O)c3c2C)N=C(c2ccc(F)cc2)CS4)c1C,i,13.1%,nt,nt,nt,nt
Cc1ccc(C(=O)Nc2cccc(-c3nc4cccnc4s3)c2C)cc1,i,-5.1%,nt,nt,nt,nt
CC(Nc1ncnc2c1cnn2-c1cccc(Cl)c1)c1ccccc1 (stereo not given),i,-45.3%,nt,nt,nt,nt
S=C(N/N=C/c1ccco1)NC1CC2CCC1C2 (stereo not given),?,14.1µM*,-1.7%,-9.7%,-1.7%,0.9%
O=C(CSc1ccc([N+](=O)[O-])cn1)Nc1cc(C(F)(F)F)ccc1N1CCOCC1,i,20µM*,-11.6%,19.6%,0.0%,0.7%
